Bioassay records: PubChem BioAssay, several laboratories
Sampled rows, rich in hits. Any-hit rate of the full collection: about 2.1%.
EP2 antag: EP2 receptor (human) inhibition. C6 glioma cells expressing human EP2, cAMP TR-FRET; cells stimulated with saturating PGE2. inhibition, % at 25 µM. actives 0.52% (n = 260,000). AID 1422;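 active = percent inhibition above 40 after rounding to a whole number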;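 note: rat C6 glioma host cells with rolipram phosphodiesterase inhibitor present; the protocol text gives 20 µM as final concentration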
Target sequence (P43116 whole entry, looked up): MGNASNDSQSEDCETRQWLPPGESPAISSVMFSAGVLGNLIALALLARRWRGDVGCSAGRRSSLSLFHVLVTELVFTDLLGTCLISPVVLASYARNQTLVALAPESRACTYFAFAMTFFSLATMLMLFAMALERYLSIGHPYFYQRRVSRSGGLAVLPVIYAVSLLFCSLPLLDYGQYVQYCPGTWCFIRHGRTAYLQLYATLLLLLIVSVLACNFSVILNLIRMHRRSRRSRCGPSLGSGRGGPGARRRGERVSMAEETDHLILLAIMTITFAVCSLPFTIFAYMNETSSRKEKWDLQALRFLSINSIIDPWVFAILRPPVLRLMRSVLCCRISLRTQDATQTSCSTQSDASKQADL
HMGR II inh: E. faecalis class II HMG-CoA reductase inhibition | AID 1066 | purified E. faecalis HMGR, NADPH absorbance 340 nm kinetic | actives 0.41% (n = 190,000) | inhibition, % at 10 µM;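 active = inhibition above a set limit, the median over all tested compounds plus 3 SD, cut at about 9.5% in these data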;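 note: enzyme runs in reverse so mevalonate oxidation gives rising NADPH absorbance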
EP2 mod: modulates human prostaglandin E2 receptor EP2 signaling; P43116; EP2-expressing cells, cAMP HTRF FRET, PGE2 co-stimulation; induction, % at 25 µM; actives 0.83% (n = 260,000); AID 940;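 active = compounds whose cAMP rise, as percent of the full-agonist control response, exceeds 60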;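 note: rat C6 glioma line stably carrying human EP2 under a CMV promoter; the protocol text gives 20 µM as final concentration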
Avidin bead fluor: avidin bead compound fluorescence profile; Avidin beads, compound fluorescence 488/530 nm, flow cytometry; stronger effect = higher value; fluorescence (KMESF) at 10 µM; actives 0.38% (n = 220,000); in the data active = fluorescence above about 47
GSH bead fluor: GSH bead compound fluorescence profile | GSH beads flow cytometry, compound fluorescence 488/530 nm; stronger effect = higher value | fluorescence (KMESF) at 10 µM | actives 0.25% (n = 190,000); in the data active = fluorescence above about 89;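 note: glutathione beads carrying GST-tagged Bcl family fusion proteins plus one bare bead set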
Numbers stand for hits; n = inactive; x = no result shown.

SMILES	EP2 antag	HMGR II inh	EP2 mod	Avidin bead fluor	GSH bead fluor
CC(=O)Nc1ccc(N2CCCCC2)c(C(=O)Nc2cccc(C)c2)c1	n	n	62.1	n	n
CCN(CC)c1c(-c2ccccc2)c2cc(C)ccc2[nH]c1=O	n	n	61	n	n
COc1ccc(-c2cc(-c3ccc(C)cc3)nc(N)c2C#N)cc1OC	n	x	n	x	x
CC1(c2ccccc2)CC(c2ccccc2)=Nc2nonc2N1 (stereo unspecified)	n	n	n	n	n
CCCn1cc(S(=O)(=O)CC(=O)Nc2ccc(OC)cc2OC)c2ccccc21	n	n	n	n	130
CCCNCc1cc(OC)c(OCc2ccccc2)cc1Br	n	19.1	n	n	n
Cc1ccc(-n2c(SCC(=O)NC3CCCCC3)nnc2-c2ccco2)cc1	n	x	n	x	x
CN(CC(=O)Nc1ccccc1Sc1ccccc1)C1CCCCC1	n	n	64.1	n	n
CCCC(c1nnnn1C1CCCCC1)N(Cc1ccco1)Cc1cc2cc(CC)ccc2[nH]c1=O (stereo unspecified)	n	x	82.3	x	x
CCOC(=O)c1c(NC(=O)CSc2nnc(-c3cccc(C)c3)o2)sc(C(C)=O)c1C	n	x	n	x	x
CCCn1nc2cc(C(=O)NCCc3ccc(C)cc3)ccc2c1OCC	n	n	n	63	n
O=C1C2CCCN2C(c2cccc(Br)c2)N1c1ccc(F)cc1 (stereo unspecified)	n	n	n	48	n
CCCS(=O)(=O)Nc1c(C(=O)OC)[nH]c2ccccc12	n	n	n	n	n
CCCC(c1nnnn1C1CCCC1)N(Cc1ccco1)Cc1cc2cc(C)cc(C)c2[nH]c1=O (stereo unspecified)	n	x	n	x	x
O=C(O)c1c(-c2nccc3ccccc23)[nH]c(-c2ccccc2)c1S(=O)(=O)O	75	x	n	x	x
CCC1(CC)Cc2ccccc2C(N)=C1C#N	n	n	n	63	n
CC(C)CC(=O)NC(=S)Nc1cccc2nsnc12	n	n	n	n	n
COc1ccc(-c2cn3cccnc3n2)cc1NC(=O)c1cc(OC)c(OC)c(OC)c1	n	9.6	n	n	n
Cc1ccc2[nH]c(=O)c(CN(Cc3ccco3)Cc3nnnn3C3CCCCC3)cc2c1	n	x	n	x	x
O=c1c2ccccc2c(-c2ccc(Cl)cc2)nn1-c1ccccc1	n	n	63	n	n
CCOC(=O)c1c(N)nn(C(=O)c2ccccc2F)c1-c1ccc(OC)cc1	n	n	n	n	n
CCSc1nnc(NC(=O)c2ccc(C)o2)s1	n	n	n	48	n
COc1ccccc1NC(=O)CN1C(=O)c2ccccc2S1(=O)=O	n	x	n	x	x
CCOC1(OCC)C(c2ccc(Cl)cc2)C(C#N)(C#N)C1(OCC)OCC (stereo unspecified)	x	n	n	n	n
O=C(Cn1c(=O)n(Cc2cccs2)c2ncccc21)NCC1CC1	x	x	n	x	x
SMILES	EP2 antag	HMGR II inh	EP2 mod	Avidin bead fluor	GSH bead fluor
Cc1cc(C)nc(NC(=O)CSc2nc3ccccc3o2)n1	n	n	n	n	n
CC1=c2c(oc3cc(O)c(Nc4c(C)cc(O)cc4O)c(C)c23)=CC(=O)C1=Nc1c(C)cc(O)cc1O	53	x	n	x	x
O=C(COC(=O)c1ccccc1Nc1ccccc1)c1ccccc1	n	n	n	n	n
O=C(NCc1ccccc1)c1c[nH]c2cc3c(cc2c1=O)OCCO3	n	n	n	n	89
N#Cc1ccc(C(=O)Nc2nc3ccc(F)cc3s2)c(F)c1	n	x	n	x	x
COC(=O)[C@H]1CN(C(=O)c2ccccn2)C[C@@H]1c1ccc(F)cc1	x	x	n	x	x
CCc1ccc(C2C(C(C)=O)=C(O)C(=O)N2CC(=O)OC)cc1 (stereo unspecified)	n	x	n	x	x
CC1N(O)C(C)(C)C(c2ccccc2)=[N+]1[O-] (stereo unspecified)	n	n	n	n	103
Cc1cccc(C)c1NC(=O)COc1cccc(/C=N/NC(=O)C(=O)NCc2ccccc2)c1	n	n	n	57	n
CCN1/C(=C/c2ccc3cc(C)cc(C)c3[n+]2CC)Sc2cc(C)ccc21	110	n	n	n	n
CC(C)C(OC(=O)c1cc2sccc2n1C)C(=O)NCC1CCCO1 (stereo unspecified)	n	n	n	n	254
CCc1cccc(C)c1NC(=O)CO/N=C(\N)CC(=O)NC1CCCCC1	n	10.8	n	n	n
Cc1cc(C)c2cc(CN(Cc3cccs3)C(c3nnnn3C(C)(C)C)C(C)C)c(=O)[nH]c2c1 (stereo unspecified)	n	x	61.4	x	x
CC1CN(C(=O)c2ccc(Cl)cc2)CC(C)O1 (stereo unspecified)	n	x	n	x	x
C=CCSc1nc2ccccc2c(=O)n1C1CCOC(C)(C)C1 (stereo unspecified)	n	x	76	n	x
COc1cc(C(=O)O[C@H]2CC[C@@]3(C)[C@@H]4CC[C@H]5[C@]6(O)C[C@H](O)[C@@]7(O)[C@@H](CN8C[C@@H](C)CC[C@H]8[C@@]7(C)O)[C@]6(O)C[C@@]53OC24O)cc(OC)c1OC	n	x	n	x	x
Cc1ccc(N(C(=O)c2csnn2)C(C(=O)NC(C)(C)C)c2ccc(C)o2)c(C)c1 (stereo unspecified)	n	x	n	x	x
COc1ccc(-c2nc3cnccn3c2NCc2ccco2)cc1	n	x	n	x	x
C/C(=N\NC1=NCCN1)c1cn(C2=NCCN2)nc1C	48.6	x	n	x	x
CCN(C(=O)C1CC1)c1nc(-c2cc(OC)ccc2OC)cs1	n	x	65.3	x	x
Cc1[nH]c2ccccc2c1SCC(=O)O	n	n	n	n	n
CCOC(=O)CNC(=O)CSc1nnc(-c2ccc(Br)cc2)n1C	n	x	n	x	x
COc1ccc(C2(C(=O)N3CCC(n4nc(-c5ccoc5C)oc4=O)CC3)CC2)cc1	n	x	n	x	x
N#[N+]c1ccc(Nc2ccccc2)cc1	43	x	n	x	x
CCSc1nnc(NC(=O)c2cc(C)oc2C)s1	n	n	n	n	n
SMILES	EP2 antag	HMGR II inh	EP2 mod	Avidin bead fluor	GSH bead fluor
COc1ccc(S(=O)(=O)N(Cc2cccs2)Cc2cc3cc4c(cc3[nH]c2=O)OCCO4)cc1	n	x	n	x	x
O=C(O[C@@H]1Cc2c(O)cc(O)cc2O[C@@H]1c1ccc(O)c(O)c1)c1cc(O)c(O)c(O)c1	n	x	n	x	x
Cn1cc(-c2ccccc2C(N)=O)c(=O)c2cc(Cl)ccc21	n	n	n	n	n
O=C(O)/C(=C\c1cccs1)c1ccccc1	n	12.3	n	n	n
CC(C)C(=O)N1CCN(c2ccccc2NC(=O)c2ccc(C#N)cc2F)CC1	n	n	n	n	n
CCOC(=O)c1cccc(NC(=O)CSc2nnc3c(C)cc4cc5c(cc4n23)OCO5)c1	48.1	x	n	x	x
COC(=O)[C@@]1(Cc2ccc(F)cc2)[C@H]2c3cc(C(=O)N(C)C)n(Cc4nc5ccccc5[nH]4)c3C[C@H]2CN1C(=O)c1ccccc1	n	11	n	n	n
CCOC(=O)c1c(N)sc(C(O)(C(F)(F)F)C(F)(F)F)c1-c1ccccc1	n	n	n	n	n
COc1ccc(CNC(=O)CN2C(=O)N3CCN=C3c3ccccc32)cc1	n	x	n	x	x
Cc1cc(C)nc(Nc2ncc(O)n2-c2ccc(C)c(C)c2)n1	n	n	n	56	n
COc1ccc(OC)c(/C=C2\C(C)=C(C#N)c3nc(N)c(C#N)c(C)c32)c1	n	x	n	x	x
